Reference: PubChem BioAssay (Tox21)
“And” between values parts separate entries of the source, which are not always exact repeats. Equal values may be shown once. Records with an inconclusive call do not appear. Some compounds were tested as several samples or in several runs, with calls that do not always agree. The source made the active and inactive calls. Unless noted, calls come from the whole dose curve; as a rule, active = well fitted curve in the direction sought with a large enough effect in the repeat runs; inconclusive = weak or mixed curves; inactive = no such curve, though single readings can be large; an effect the other way counts as inactive or inconclusive.

Legend:
[1] = target: Peroxisome proliferator-activated receptor delta (Homo sapiens) (UniProt Q03181); test: qHTS assay to identify small molecule agonists of the peroxisome proliferator-activated receptor delta (PPARd) signaling pathway (AID 743212; calls by dose curve)
Sequence of Peroxisome proliferator-activated receptor delta (Homo sapiens) (Q03181 whole entry, looked up): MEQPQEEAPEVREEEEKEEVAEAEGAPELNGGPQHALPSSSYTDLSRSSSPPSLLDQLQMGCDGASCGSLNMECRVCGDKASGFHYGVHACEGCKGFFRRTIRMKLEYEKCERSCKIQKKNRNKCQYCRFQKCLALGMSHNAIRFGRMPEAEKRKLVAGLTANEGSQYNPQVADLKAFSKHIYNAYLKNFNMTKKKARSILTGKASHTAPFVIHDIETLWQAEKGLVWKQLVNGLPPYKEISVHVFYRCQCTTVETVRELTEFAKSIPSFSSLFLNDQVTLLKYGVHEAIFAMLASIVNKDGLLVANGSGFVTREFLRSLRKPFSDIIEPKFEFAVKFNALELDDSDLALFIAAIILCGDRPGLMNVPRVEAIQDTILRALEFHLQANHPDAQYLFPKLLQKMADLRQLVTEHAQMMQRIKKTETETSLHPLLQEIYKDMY
Summary of the method: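 A PPARd-bla HEK293H line with beta-lactamase under an Upstream Activator Sequence is treated with compounds at 37 C. Substrate loading for 2 h at room temperature precedes the fluorescence measurement.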

[2] = qHTS assay to identify small molecule antagonists of the peroxisome proliferator-activated receptor delta (PPARd) signaling pathway - cell viability counter screen (AID 743213); note: nearly all actives have a fitted effect of over 50% in size; note: potency is the fitted concentration of half-maximal effect
Summary of the method: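 CellTiter-Glo was added to PPARd-bla HEK293H wells following 17 h compound treatment in the presence of 300 nM L165041. Luminescence was recorded after 30 min at room temperature.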

[3] = target: Peroxisome proliferator-activated receptor delta (Homo sapiens) (UniProt Q03181); test: qHTS assay to identify small molecule antagonists of the peroxisome proliferator-activated receptor delta (PPARd) signaling pathway (AID 743215; active = well fitted inhibition curve with a large enough effect in the signal ratio in the repeat runs, not every such curve was filed as active; the % refers to the signal ratio;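 note: cells stimulated with agonist L165041 at 300 nM final during compound exposure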; note: potency is the fitted concentration of half-maximal effect)
Summary of the method: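 Read-out is beta-lactamase FRET fluorescence, measured 2 h after substrate addition at room temperature. Beforehand, UAS-bla HEK293H cells carrying the PPARd reporter were exposed to compounds with L165041 at 300 nM final for 17 h at 37 C.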

[4] = qHTS assay to identify small molecule agonists of the farnesoid-X-receptor (FXR) signaling pathway - cell viability counter screen (AID 743218); note: nearly all actives have a fitted effect of over 45% in size; note: potency is the fitted concentration of half-maximal effect
Summary of the method: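 HEK 293T FXR-bla cells; 5 h pre-incubation, 16 h compound exposure at 37 C; LiveBLAzer substrate 2 h RT, then CellTiter-Glo 30 min RT, luminescence.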

[5] = qHTS assay to identify small molecule antagonists of the farnesoid-X-receptor (FXR) signaling pathway - cell viability counter screen (AID 743221; active = well fitted cell-killing curve with a large enough effect in the repeat runs, not every such curve was filed as active; note: nearly all actives have a fitted effect of over 50% in size; note: potency is the fitted concentration of half-maximal effect)
Summary of the method: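 Cytotoxicity counter screen run in the FXR-bla reporter wells: HEK 293T cells exposed to compound with 50 uM (final) chenodeoxycholic acid for 16 h, 37 C, then viability measured by CellTiter-Glo luminescence after 30 min, room temperature.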

[6] = qHTS assay to identify small molecule agonists of the NFkB signaling pathway - cell viability counter screen (AID 1159515; calls by dose curve; note: nearly all actives have a fitted effect of over 55% in size; note: potency is the fitted concentration of half-maximal effect)
Summary of the method: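 Luminescence from CellTiter-Glo (30 min, room temperature) gives viability, measured in the same wells as the beta-lactamase reporter read. Cells were NFkB-bla ME-180, 2,000 per well, treated 5 hr with compounds.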

[7] = qHTS assay to identify small molecule agonists of the endoplasmic reticulum stress response signaling pathway (AID 1159516; active = well fitted activation curve with a large enough effect in the signal ratio in the repeat runs, not every such curve was filed as active; the % refers to the signal ratio)
Summary of the method: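 Read-out is beta-lactamase cleavage of a FRET substrate (405 nm excitation; 460 and 530 nm emissions) in ESRE-bla HeLa cells after a 5 hr compound exposure at 37 C. Substrate incubation ran 2 hr at room temperature.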

[8] = qHTS assay to identify small molecule agonists of the endoplasmic reticulum stress response signaling pathway - cell viability counter screen (AID 1159517; calls by dose curve; note: nearly all actives have a fitted effect of over 50% in size; note: potency is the fitted concentration of half-maximal effect)
Summary of the method: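 CellTiter-Glo was added to wells already read for beta-lactamase FRET, and luminescence was recorded 30 min later. Cells: ESRE-bla HeLa, 1,500 per well, compound exposure 5 hr at 37 C.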

[9] = qHTS assay to identify small molecule antagonists of the retinoid-related orphan receptor gamma (ROR-gamma) signaling pathway - cell viability counter screen (AID 1159520); note: nearly all actives have a fitted effect of over 50% in size; note: potency is the fitted concentration of half-maximal effect
Summary of the method: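 Tet-on ROR gamma CHO cells (1,000/well) were plated 4 hr, given compounds in DMSO for 2 hr at 37 C, then induced with 1 uM final doxycycline for 16 hr. Viability was read as ATP by CellTiter-Glo luminescence after 30 min.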

[10] = qHTS assay to identify small molecule agonists of the AP-1 signaling pathway - cell viability counter screen (AID 1159525; calls by dose curve; note: nearly all actives have a fitted effect of over 55% in size; note: potency is the fitted concentration of half-maximal effect)
Summary of the method: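 ME-180 AP-1-bla, 2500 cells/well, Opti-MEM + 0.5% dialyzed FBS; overnight 37 °C; cpd 15-pt titration, 5 h 37 °C; CellTiter-Glo 30 min RT; luminescence read; normalised to TOAB and DMSO controls.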

[11] = qHTS assay to identify small molecule agonists of the AP-1 signaling pathway (AID 1159526; calls by dose curve)
[12] = target: Retinoic acid receptor RXR-alpha (Homo sapiens) (UniProt P19793); test: qHTS assay to identify small molecule agonists of the RXR signaling pathway (AID 1159527; calls by dose curve; note: nearly all actives have a fitted effect of over 35% in size; note: potency is the fitted concentration of half-maximal effect)
Sequence of Retinoic acid receptor RXR-alpha (Homo sapiens) (P19793 whole entry, looked up): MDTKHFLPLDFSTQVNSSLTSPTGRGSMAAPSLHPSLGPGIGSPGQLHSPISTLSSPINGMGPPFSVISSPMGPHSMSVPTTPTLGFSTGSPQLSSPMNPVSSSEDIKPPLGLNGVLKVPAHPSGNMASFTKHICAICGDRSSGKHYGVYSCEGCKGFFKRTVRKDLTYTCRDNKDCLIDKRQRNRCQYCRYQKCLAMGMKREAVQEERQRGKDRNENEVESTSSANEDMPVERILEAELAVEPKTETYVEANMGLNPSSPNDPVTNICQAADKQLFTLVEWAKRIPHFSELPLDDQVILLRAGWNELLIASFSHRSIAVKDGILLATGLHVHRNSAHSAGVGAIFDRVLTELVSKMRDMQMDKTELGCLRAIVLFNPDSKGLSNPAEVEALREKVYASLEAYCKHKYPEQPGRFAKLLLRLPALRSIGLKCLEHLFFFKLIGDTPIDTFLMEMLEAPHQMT
Summary of the method: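 Agonist-mode beta-lactamase reporter assay: HEK 293T RXR-alpha-UAS-bla cells treated 16 hr at 37 C with compounds, 9-cis retinoic acid as positive control. LiveBLAzer FRET substrate, 405 nm excitation, 460/530 nm emission.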

[13] = qHTS assay to identify small molecule agonists of the vitamin D receptor (VDR) signaling pathway - cell viability counter screen (AID 743224); note: nearly all actives have a fitted effect of over 50% in size; note: potency is the fitted concentration of half-maximal effect
Summary of the method: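 Luminescence from CellTiter-Glo, read after 30 min at room temperature, reports viability of VDR-bla cells treated with compounds for 16 h at 37C in the wells used for the beta-lactamase FRET read.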

[14] = qHTS assay to identify small molecule agonists of the peroxisome proliferator-activated receptor delta (PPARd) signaling pathway - cell viability counter screen (AID 743211); note: nearly all actives have a fitted effect of over 55% in size; note: potency is the fitted concentration of half-maximal effect
Summary of the method: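 Viability was measured as CellTiter-Glo luminescence (30 min, room temperature) in the same wells as the beta-lactamase readout. GeneBLAzer PPARd UAS-bla HEK293H cells received compound after 5 h plating and were incubated 17 h at 37 C.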

[15] = target: Vitamin D3 receptor (Homo sapiens) (UniProt P11473); test: qHTS assay to identify small molecule antagonists of the vitamin D receptor (VDR) signaling pathway (AID 743223; active = well fitted inhibition curve with a large enough effect in the signal ratio in the repeat runs, not every such curve was filed as active; the % refers to the signal ratio)
Sequence of Vitamin D3 receptor (Homo sapiens) (P11473 whole entry, looked up): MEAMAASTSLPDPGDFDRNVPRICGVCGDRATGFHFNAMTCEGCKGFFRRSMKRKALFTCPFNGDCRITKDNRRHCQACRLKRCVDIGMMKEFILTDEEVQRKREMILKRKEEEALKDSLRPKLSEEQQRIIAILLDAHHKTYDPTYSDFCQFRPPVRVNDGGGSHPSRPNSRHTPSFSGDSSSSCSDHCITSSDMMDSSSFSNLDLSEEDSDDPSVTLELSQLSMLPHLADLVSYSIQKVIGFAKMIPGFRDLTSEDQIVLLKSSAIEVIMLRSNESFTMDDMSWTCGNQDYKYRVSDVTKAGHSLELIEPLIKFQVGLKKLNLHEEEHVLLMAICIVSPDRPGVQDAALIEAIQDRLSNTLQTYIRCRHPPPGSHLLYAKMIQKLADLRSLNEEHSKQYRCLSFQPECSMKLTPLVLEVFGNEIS
Summary of the method: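 Antagonist mode: compound added to VDR-bla cells alongside agonist 1alpha,25-dihydroxyvitamin D3 (3 nM final), incubation 16 h at 37C. Read-out is LiveBLAzer FRET fluorescence, 2 h at room temperature.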

[16] = target: Nuclear receptor ROR-gamma (Homo sapiens) (UniProt P51449); test: qHTS assay to identify small molecule antagonists of the retinoid-related orphan receptor gamma (ROR-gamma) signaling pathway (AID 1159521; note: nearly all actives have a fitted effect of over 50% in size; note: potency is the fitted concentration of half-maximal effect)
Summary of the method: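 Antagonist read-out: drop in luminescence (ONE-Glo) from an RORE-LUC reporter in CHO cells with doxycycline-inducible ROR-gamma; 2 hr compound pretreatment, 1 uM doxycycline, 16 hr incubation at 37 C.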

[17] = target: Bile acid receptor (Homo sapiens) (UniProt Q96RI1); test: qHTS assay to identify small molecule antagonists of the farnesoid-X-receptor (FXR) signaling pathway (AID 743217; active = well fitted inhibition curve with a large enough effect in the signal ratio in the repeat runs, not every such curve was filed as active; the % refers to the signal ratio; note: potency is the fitted concentration of half-maximal effect)
Sequence of Bile acid receptor (Homo sapiens) (Q96RI1 whole entry, looked up): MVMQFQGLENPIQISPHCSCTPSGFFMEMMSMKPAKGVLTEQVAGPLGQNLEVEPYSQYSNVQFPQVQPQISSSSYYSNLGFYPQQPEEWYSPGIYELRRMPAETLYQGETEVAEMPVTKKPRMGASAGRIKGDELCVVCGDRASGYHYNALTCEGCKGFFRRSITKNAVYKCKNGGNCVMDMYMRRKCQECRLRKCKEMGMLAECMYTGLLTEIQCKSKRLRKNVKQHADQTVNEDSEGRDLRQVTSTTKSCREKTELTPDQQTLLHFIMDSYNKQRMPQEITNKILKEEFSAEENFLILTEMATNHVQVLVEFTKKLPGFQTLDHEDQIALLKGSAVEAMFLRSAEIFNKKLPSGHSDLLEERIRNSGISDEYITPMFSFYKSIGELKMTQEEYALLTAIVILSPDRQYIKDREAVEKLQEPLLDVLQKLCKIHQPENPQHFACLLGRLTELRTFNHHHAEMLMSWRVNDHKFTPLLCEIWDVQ
Summary of the method: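 HEK 293T FXR-UAS-bla, 5000 cells/well; compound + CDCA 50 uM final; 16 h, 37 °C; B/G FRET substrate 2 h RT; fluorescence.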

[18] = target: Bile acid receptor (Homo sapiens) (UniProt Q96RI1); test: qHTS assay to identify small molecule agonists of the farnesoid-X-receptor (FXR) signaling pathway (AID 743220; active = well fitted activation curve with a large enough effect in the signal ratio in the repeat runs, not every such curve was filed as active; the % refers to the signal ratio)
Summary of the method: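 Beta-lactamase reporter under UAS control in GeneBLAzer FXR HEK 293T cells (5000/well) measured with LiveBLAzer FRET substrate after 2 h at room temperature. Compound exposure lasted 16 h at 37C.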

[19] = target: Vitamin D3 receptor (Homo sapiens) (UniProt P11473); test: qHTS assay to identify small molecule agonists of the vitamin D receptor (VDR) signaling pathway (AID 743222; calls by dose curve)
Summary of the method: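 VDR-bla cells, 2,000/well; 4 h preincubation 37C; cpd (DMSO) 16 h; LiveBLAzer B/G substrate 2 h RT; fluorescence intensity read.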

[20] = qHTS assay to identify small molecule antagonists of the vitamin D receptor (VDR) signaling pathway - cell viability counter screen (AID 743225); note: nearly all actives have a fitted effect of over 50% in size; note: potency is the fitted concentration of half-maximal effect
Summary of the method: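 Cytotoxicity counter screen read by CellTiter-Glo luminescence (30 min, room temperature) in the same wells as the VDR-bla antagonist readout. HEK 293T VDR-UAS-bla cells had 16 h at 37C with compound and 3 nM (final) 1-alpha,25-dihydroxyvitamin D3, then 2 h with FRET substrate.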

Measured: Potency

CCCC1CCCCN1 (stereo not given)
not listed: [13] | [14] | [15] | [16] | [17] | [18] | [19] | [20]
inactive: all other assays above

CCC[N+](CCC)(CCC)CCC
not listed: [12] | [14] | [15] | [16] | [17] | [18] | [19] | [20]
inactive: all other assays above

O=[N+]([O-])/C=C/c1ccccc1
active: [14] 14 µM and 17.4 µM | [2] 44.4 µM | [4] 19.8 µM and 15.5 µM | [5] 19.8 µM and 38.9 µM | [6] 44.4 µM and 54.9 µM | [9] 11 µM and 13.7 µM | [16] 5.54 µM and 9.69 µM
inactive: [15] | [8] | [10]

O=P(OCC(Br)CBr)(OCC(Br)CBr)OCC(Br)CBr (stereo not given)
active: [17] 46.5 µM
inactive: [1] | [18] | [5] | [6] | [8] | [9] | [10] | [11]

CC[N+]1(CCOC(=O)C(O)(c2ccccc2)c2ccccc2)CCCCC1
not listed: [6] | [18]
inactive: all other assays above

COP(=O)(OC)OC(Br)C(Cl)(Cl)Br (stereo not given)
inactive: [1] | [5] | [19] | [15] | [20] | [6] | [8] | [10]
active: [9] 24.3 µM | [16] 27.3 µM

C=CCc1ccc(OC(=O)Cc2ccccc2)c(OC)c1
not listed: [3] | [12] | [15] | [16] | [17] | [18]
inactive: all other assays above

Cc1nc2ccccc2c(=O)n1-c1ccccc1Cl
not listed: [1] | [3] | [12] | [16] | [17] | [18] | [20]
inactive: all other assays above

CN(C)c1ccc(N=O)cc1
inactive and 49 µM (active): [4]
inactive: [1] | [17] | [18] | [5] | [15] | [7]
inactive and 19.5 µM (active): [20]
active: [14] 43.6 µM | [2] 43.6 µM | [3] 21.9 µM | [13] 19.6 µM and 43.6 µM | [6] 43.6 µM | [8] 43.6 µM | [9] 15.4 µM and 12.2 µM | [10] 21.9 µM and 30.9 µM

O=C(O)COc1cc(Cl)c(Cl)cc1Cl
not listed: [1] | [12] | [16] | [18]
inactive: all other assays above

O=C(O)c1cc(I)cc(I)c1I
not listed: [12] | [15] | [16] | [18] | [19]
inactive: all other assays above

CCCN(CCC)c1c([N+](=O)[O-])cc(C(C)C)cc1[N+](=O)[O-]
not listed: [7] | [17] | [18]
inactive: all other assays above

Cc1ncc(C[n+]2csc(CCO)c2C)c(N)n1
not listed: [1] | [3] | [12] | [13] | [16] | [17] | [18]
inactive: all other assays above

CN1C[C@H](C(=O)N[C@]2(C)O[C@@]3(O)[C@@H]4CCCN4C(=O)[C@H](Cc4ccccc4)N3C2=O)C=C2c3cccc4[nH]cc(c34)C[C@H]21
54.7 µM (active) and inactive: [16]
not listed: [1] | [3] | [7] | [14] | [15] | [17] | [19]
inactive: all other assays above

CC(C)[C@@H](C(=O)O[C@@H](C#N)c1cccc(Oc2ccccc2)c1)c1ccc(Cl)cc1
active: [16] 17.5 µM
not listed: [7] | [11] | [12] | [15] | [17] | [18] | [19] | [20]
inactive: all other assays above

Clc1ccc(Cl)c(Cl)c1
inactive and 12.3 µM (active): [12]
not listed: [1] | [3] | [4] | [16] | [17] | [18] | [19]
inactive: all other assays above

C[C@@H]1C[C@@H]([C@H](O)CC2CC(=O)NC(=O)C2)C(=O)[C@@H](C)C1
active: [16] 383 nM and 137 nM and 237 nM
not listed: [1] | [3] | [9] | [11] | [12] | [13] | [15] | [19]
inactive: all other assays above
